# According to PMC4336329 (PLoS ONE, 2015):
# Hit rate of the full screen: of about 310,000 compounds, about 14,000 (4.5%) showed an effect of 50% or more. Effects have a minus sign here. This excerpt belongs to a sample that is enriched for strong results.
# Biological target: human ether-à-go-go-related gene (hERG) potassium channel (human, UniProt Q12809)
# Assay: primary screen, population patch clamp on CHO cells stably expressing hERG; higher = less effect of the substance
# 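Further: peak tail current of the secondary pulse compared with the same well before compound.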
# Chain of human ether-à-go-go-related gene (hERG) potassium channel (Q12809 whole entry, looked up): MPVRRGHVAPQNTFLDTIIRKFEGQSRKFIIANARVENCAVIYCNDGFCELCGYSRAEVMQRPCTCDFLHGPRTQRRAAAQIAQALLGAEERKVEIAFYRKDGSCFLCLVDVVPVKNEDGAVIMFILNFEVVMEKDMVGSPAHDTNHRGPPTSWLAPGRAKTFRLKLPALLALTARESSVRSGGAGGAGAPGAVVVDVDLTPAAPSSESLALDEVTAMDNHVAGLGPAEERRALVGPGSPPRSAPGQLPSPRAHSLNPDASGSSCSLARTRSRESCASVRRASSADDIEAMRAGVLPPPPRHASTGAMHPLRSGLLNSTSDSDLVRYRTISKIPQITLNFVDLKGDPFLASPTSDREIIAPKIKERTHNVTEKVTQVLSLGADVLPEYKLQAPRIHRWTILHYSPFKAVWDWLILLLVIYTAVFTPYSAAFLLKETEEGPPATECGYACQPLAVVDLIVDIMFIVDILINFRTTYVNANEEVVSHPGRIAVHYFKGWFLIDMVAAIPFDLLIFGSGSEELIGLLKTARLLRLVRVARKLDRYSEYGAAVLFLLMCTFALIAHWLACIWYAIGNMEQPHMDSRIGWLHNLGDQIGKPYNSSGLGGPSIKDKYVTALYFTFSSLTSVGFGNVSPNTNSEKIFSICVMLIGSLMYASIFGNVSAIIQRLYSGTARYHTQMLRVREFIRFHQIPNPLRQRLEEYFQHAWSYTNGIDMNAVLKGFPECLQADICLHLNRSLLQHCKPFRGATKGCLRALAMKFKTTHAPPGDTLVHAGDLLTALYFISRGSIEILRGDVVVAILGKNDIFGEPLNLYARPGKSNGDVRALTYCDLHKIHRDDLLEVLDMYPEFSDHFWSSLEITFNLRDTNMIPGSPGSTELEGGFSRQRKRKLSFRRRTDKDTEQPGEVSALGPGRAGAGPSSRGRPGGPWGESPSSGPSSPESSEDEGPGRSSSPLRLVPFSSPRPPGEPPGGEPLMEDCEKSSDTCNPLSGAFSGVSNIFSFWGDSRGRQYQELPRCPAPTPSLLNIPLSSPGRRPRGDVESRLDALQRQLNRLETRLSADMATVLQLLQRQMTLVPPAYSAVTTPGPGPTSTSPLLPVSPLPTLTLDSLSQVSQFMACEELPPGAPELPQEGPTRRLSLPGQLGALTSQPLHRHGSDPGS
row,SMILES,"hERG current change (%, negative = inhibition) at 10uM [%]"
1,Cc1cc(Cl)ccc1OC(C)C(=O)Nc1ccc([N+](=O)[O-])cn1 (centres unmarked),-75.9
2,O=C(c1ccc(Cl)cc1)C1CCCN(Cc2cnn(-c3ccccc3)c2)C1 (centres unmarked),-74.6
3,Cc1cc(N2CCCC2)nc2ccc(NC(=S)NC(C)C)cc12,-71.6
4,O=C(CN1CCCC1)NN=C(c1ccccc1)c1ccccc1,-68.3
5,Cn1c(N2CCN(C(=O)Nc3ccc(F)cc3)CC2)nc2ccccc21,-55.8
6,O=C(CCN1CCCCO1)N1CCCC(Nc2ccc(F)cc2)C1 (centres unmarked),12.7
7,CCc1cccc(CC)c1NC(=O)COc1ccccc1C(=O)c1cc(C#N)c(=O)n(C2CCCCC2)c1,14.4
8,Fc1cc(Br)ccc1NC(=S)NCCc1ccccc1,-1.43
9,O=C(Cc1cccs1)N/N=C/C=C/c1ccccc1[N+](=O)[O-],-0.125
10,CCOc1ccc(CN2CCN(C(=O)c3ccco3)CC2)cc1.O=C(O)C(=O)O,-26.8
11,COc1ccc(NC(=O)CN(C)C(=O)c2ccc3c(c2)NC(=O)CS3)cc1,-10.2
12,Cc1cccc(-c2nnc(NC(=O)c3cccs3)s2)c1,-21.7
13,O=C(COc1cccc(-n2cnnn2)c1)Nc1ccccc1,-26.4
14,COc1ccc(Nc2nc(C)c3ccccc3n2)cc1,-17.4
15,Cc1noc(C)c1CSCC(=O)Nc1cc(S(C)(=O)=O)ccc1Cl,0.564
16,Cc1cccc(Nc2ccc(C(=O)N3CCOCC3)cn2)c1,10.7
17,N#Cc1ccc(Oc2ccc(NC(=O)C3CC=CCC3C(=O)O)cc2)cc1 (centres unmarked),12.9
18,Cl.Clc1cccc(-c2ccc(CNCc3ccccn3)o2)c1,-16.2
19,OCCC1CN(Cc2ccc3c(c2)CCO3)CCN1Cc1ccc(F)cc1 (centres unmarked),-72.9
20,O=C(c1ccoc1)N1CCCC(N2CCN(c3ccc(F)cc3)CC2)C1 (centres unmarked),-48.1
21,CCN(Cc1nc2cc(OC)c(OC)cc2c(=O)[nH]1)C(=O)c1ccc(S(=O)(=O)N(C)C)cc1,4.07
22,Cc1cccc(NC(=O)CN2CCN(C(=O)c3c(C)nn(Cc4ccccc4)c3C)CC2)c1C,-20.4
23,CC(C)N1CCN(Cc2cccc(-c3ccco3)c2)CC1CCO (centres unmarked),-35.9
24,O=C1NC(Cc2c[nH]c3ccccc23)C(=O)N1CCOc1ccccc1 (centres unmarked),-22.7
25,COc1cccc(/C=C(\CC(=O)O)c2nc3ccccc3s2)c1,11.6
26,COC(=O)C1=C(N)Oc2cc(C)[nH]c(=O)c2C1c1ccccc1OC (centres unmarked),9.48
27,O=C(Nc1cccc(C(=O)N2CCOCC2)c1)c1ccccc1Cl,-17

row,SMILES,"hERG current change (%, negative = inhibition) at 10uM [%]"
1,CCC(C)(C)n1nnnc1C(c1ccc(C)cc1)N1CCN(C(=O)c2ccco2)CC1 (centres unmarked),-45.8
2,COc1ccc(-c2sc(NC(=O)c3ccc(C)cc3)nc2-c2ccc([N+](=O)[O-])cc2)cc1,9.66
3,COc1ccc(C(=O)NC2CC3CCCC(C2)N3Cc2ccccc2)cc1 (centres unmarked),-53.5
4,COc1cccc(-c2cc(C(=O)NCCc3ccccc3)no2)c1,11.9
5,CCS(=O)(=O)NC(C)C(c1cccs1)N1CCN(c2ccc(OC)cc2)CC1 (centres unmarked),-7.31
6,O=S(=O)(NCC(c1ccco1)N1CCN(c2ccccc2)CC1)c1ccc(F)cc1 (centres unmarked),0.0547
7,CCN1CCN(Cc2ccc(OC)c(OCc3ccccc3)c2)CC1,-41.9
8,CCNC(=O)c1ccccc1NC(=O)c1cccc(S(=O)(=O)N2CCC(C)CC2)c1,-55.4
9,COCC1CCN(C(=O)c2cc(COc3ccc4c(c3)CCCC4)on2)C1 (centres unmarked),-24.9
10,CCc1ccc2c(CSc3nnnn3C)cc(=O)oc2c1,-68.1
11,COCCN(C(=O)COC(=O)c1ccccc1Oc1ccccc1)c1c(N)n(Cc2ccccc2)c(=O)[nH]c1=O,-21.6
12,S=c1[nH]nc(-c2ccc(Br)cc2)n1-c1ccc(Br)cc1,12.2
13,Cn1c(SCc2ccc([N+](=O)[O-])cc2)nnc1-c1cccnc1,-18
14,Cc1nc(-c2ccccc2O)n(S(=O)(=O)N(C)C)n1,-4.34
15,Cc1noc(C)c1COc1cccc(C(=O)OC(C)C(=O)Nc2c(C)n(C)n(-c3ccccc3)c2=O)c1 (centres unmarked),4.8
16,CCN(CC)CCCN(Cc1cc2cc3c(cc2[nH]c1=O)OCO3)C(=S)Nc1ccccc1OC,-10.5
17,O=C(CN1CCN(Cc2ccc(Cl)cc2)C1=O)NCCCN1CCOCC1,-2.85
18,CCOC(=O)c1cc2c(=O)n3ccccc3nc2n(CCCOC)c1=NC(C)=O,-27.5
19,COc1ccc(NC(=O)C2Cc3cccc(OC)c3O/C2=N\O)cc1 (centres unmarked),6.66
20,COc1ccccc1/C=N/NC(=O)C1=NNC(c2ccccc2)(c2ccccc2)C1,2.43
21,CN(C1=NS(=O)(=O)c2ccccc21)c1ccc(OC(=O)c2ccncc2)cc1,-9.07
22,O=C(O)CNC(=O)c1ccccc1NC(=O)c1ccco1,7.93
23,CCCN(C(=O)c1cc(Cl)nc2ccccc12)C1CCS(=O)(=O)C1 (centres unmarked),9.75
24,COc1ccc(CNC(=O)COc2ccc(F)cc2)cc1,2.33
25,COc1ccc(-c2ncc(CN3CCN(CCC(C)C)C(CCO)C3)cn2)cc1 (centres unmarked),-43.4
26,COc1cccc(CNC(=O)C2CCN(c3ncnc4c3nc3n4CCCCC3)CC2)c1,16.7
